Source: PubChem BioAssay (National Center for Advancing Translational Sciences (NCATS))
Nrf2 inh: blocks Nrf2 signaling; Potency, µM (titrated, usually from 46 µM), most hits filed as inhibitors; 2.1% of 360,000 active; AID 504444; A549 ARE-Fluc reporter, luciferase luminescence, 18-24 h; note: nearly all actives have a fitted effect of over 60% in size
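A549 ARE_Fluc cells (5000/well, 5% FBS OPTI-MEM) pre-incubated 2 h, then treated with compounds 18-24 h at 37C/5% CO2 in concentration-response. CellTiter-Fluor viability read first; BugLite luciferase luminescence after 15 min at room temperature gives Nrf2 activity.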
Nrf2 ARE act: Nrf2 pathway activation | Potency, µM (doses to about 46.1 µM), hits mostly activators | AREc32 ARE-luciferase reporter (MCF7-derived line), luminescence, 24 h | 0.31% of 410,000 active; note: nearly all actives have a fitted effect of over 65% in size
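Luciferase luminescence (Steady-Glo, 30 min at room temperature) served as the read-out of ARE activation in AREc32 cells treated with compounds for 24 hr at 37 deg C.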
A549 viability: A549 cytotoxicity, counter-screen for Nrf2 inhibitors; AID 504648; A549 ARE-Fluc cells, CellTiter-Fluor viability, 18-24 h; Potency, µM (doses to about 46 µM), actives largely listed as inhibitors; 0.16% of 390,000 active
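A549 ARE-Fluc cells in 5% FBS OPTI-MEM, 5000 cells/well, rested 2 h then exposed to compounds in concentration-response for 18-24 h at 37 °C. Viability by CellTiter-Fluor fluorescence (Ex 405/Em 525) after 30 min; luciferase luminescence (BugLite, 15 min, RT) read afterwards.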
ELG1 DNA repair: blocks ELG1-dependent DNA repair in HEK293T cells | HEK293T ELG1-luciferase reporter, luminescence, 16 h; DNA damage induced by 5-fluorouridine | AID 504467 | 2.3% of 330,000 active | Potency, µM (titrated, usually from 46.1 µM), most hits filed as inhibitors; note: nearly all actives have a fitted effect of over 55% in size
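Reporter activity after DNA damage by 5-fluorouridine is monitored. Compound-treated cells incubate 16 hr at 37 °C, then ONE-Glo is added for 30 min before luminescence reading.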
A number is an active result; . = inactive; ? = inconclusive; / = no result shown; [ ] = another dose, or the depositor's remark. A selection: hits, their analogues and other compounds. The true share with any hit is near 3.7%. Calls come from the whole dose curve; as a rule, active = well fitted curve in the direction sought with a large enough effect; inconclusive = small, poorly fitted or top-dose-only effect, or another doubt; inactive = no such curve, though single readings can be large; an effect the other way counts as inactive or inconclusive.

SMILES | Nrf2 inh | Nrf2 ARE act | A549 viability | ELG1 DNA repair
CC1Oc2ccccc2N(Cc2cccc(F)c2)C1=O (configuration not stated) | . | . | . | ?
CC1CN(C(=O)CCC(=O)NCc2ccc(Cl)cc2)c2ccccc2O1 (configuration not stated) | . | . | . | .
CN(Cc1ccc(F)cc1)C(=O)C(Cc1ccccc1)NC(=O)c1ccccc1 (configuration not stated) | . | . | . | ?
Cc1ccc(NC(=O)Cc2c(C(=O)O)c(C)cn2C)cc1Cl | / | . | . | /
O=C(CSc1ncnc2ccccc12)Nc1cccc(S(=O)(=O)N2CCOCC2)c1 | 16µM | . | . | .
Cc1ccccc1OCC(=O)N/N=C/c1cc2ccccc2nc1Cl | 18µM | . | . | .
Cc1ccc(S(=O)(=O)N2CCN(Cc3cc(=O)n4ccccc4n3)CC2)c(C)c1 | . | . | . | 7.3µM
Cc1c(C(=O)Nc2ccccc2N2CCN(C)CC2)oc2ccc(F)cc12 | . | . | ? | .
O=C(N/N=C(\Cc1ncc[nH]1)c1ccccc1)c1ccncc1 | . | . | . | ?
CCOC(=O)c1cnc(-n2nc(C)cc2C)nc1Nc1ccc(C)cc1 | . | . | ? | ?
Cc1cc(Nc2cccc(C(F)(F)F)c2)nc2ccc(NC(=O)Cc3ccc(Cl)cc3)cc12 | 16µM | . | ? | /
Cc1ccc(S(=O)(=O)NCC2CCCO2)cc1 (configuration not stated) | . | . | . | .
COc1cc(-c2cc(C(=O)NCCc3ccc(S(N)(=O)=O)cc3)c3ccccc3n2)cc(OC)c1OC | . | . | . | 4.11µM
CCN1CCS/C1=C/C=C/C1=[N+](CC)CCS1 | / | . | ? | .
CCCC1O[C@@H]2CC3C4CCC5=CC(=O)C=C[C@]5(C)C4C(OC(C)=O)C[C@]3(C)[C@]2(C(=O)COC(C)=O)O1 (some centres not stated) | . | . | . | .
CC(C)(C)c1ccc(Cn2cnc(-c3ccc([N+](=O)[O-])cc3)c2)cc1 | ? | . | ? | ?
Cc1cc(Nc2cccc(Cl)c2Cl)n2ncnc2n1 | . | .[9.22 µM] | . | .
Cn1nc(C(=O)Nc2ccc(S(=O)(=O)N3CCCCC3)cc2)ccc1=O | ? | . | . | 16µM
CC(C)S(=O)(=O)c1csc(NC(=O)Nc2cc(Cl)ccc2Cl)c1Cl | 18µM | . | . | 21µM
Cc1ccc(O)c(C(=O)c2cnc3c(c2)COc2ccc(C)cc2-3)c1 | . | . | . | ?
COc1ccc(CCNC(=O)COc2ccc(S(=O)(=O)NC3CCCCC3)cc2Cl)cc1OC | . | . | . | 21µM
CN([C@@H](Cc1ccc(OS(=O)(=O)c2cccc3cnccc23)cc1)C(=O)N1CCN(c2ccccc2)CC1)S(=O)(=O)c1cccc2cnccc12 | ? | . | . | 9.2µM
Cn1c(/C(C#N)=C(\O)c2cc(Cl)sc2Cl)nc2ccccc21 | . | 1.4µM | . | .
CC1(C)Cc2c(sc3[nH]c(=S)n(Cc4ccco4)c(=O)c23)CO1 | . | . | . | .
O=C(Nc1ccc(Oc2nnc(-c3ccccc3)c3ccccc23)cc1)c1ccccc1 | . | . | . | 23µM
SMILES | Nrf2 inh | Nrf2 ARE act | A549 viability | ELG1 DNA repair
CCOC(=O)c1ccc(-c2ccc3ncnc(NCc4cccs4)c3c2)o1 | . | / | ? | /
Cc1onc(-c2c(Cl)cccc2Cl)c1C(=O)c1c[nH]c(C(=O)NCC2CCCO2)c1 (configuration not stated) | ? | . | . | 18µM
CCCn1c(NCc2ccccc2C)nc2ccccc21 | ? | . | . | /
Clc1ccccc1-c1nn2c(-c3cc(-c4ccccc4)n[nH]3)nnc2s1 | 23.1µM | / | . | /
CCOC(=O)CCc1c(C)c2ccc(OCC(=O)N(CC)CC)c(C)c2oc1=O | . | . | . | 18µM
CCOC(=O)c1cccc(NC(=O)c2ccc(NC(=O)C3CCCO3)cc2)c1 (configuration not stated) | 11.6µM | . | . | .
Cc1ccc(Oc2nc(CN3CCOCC3)nc3sc4c(c23)CCC(C)C4)cc1C (configuration not stated) | ? | . | . | 13µM
C=C(C(=O)c1ccccc1)C(c1ccccc1)C(C)C(=O)c1ccccc1 (configuration not stated) | . | ? | . | ?
CCN(CC)S(=O)(=O)c1cc(NC(=O)C(C)N(C)CC(=O)Nc2c(C)cccc2C)ccc1C (configuration not stated) | 16µM | . | ? | 21µM
CC(C)(O)c1cc2ccc(C#Cc3ccsc3)cc2c(=O)o1 | . | 5.01µM | . | ?
COc1ccc(Cn2ccc3nc(C)c(C(=O)N4CCN(c5ccccc5)CC4)cc3c2=O)cc1 | . | . | . | /
COc1ccc(C(=O)NCc2nnc(SCC(=O)c3ccc(F)cc3)n2C)cc1OC | . | . | . | .
